This passage reports Potency results from PubChem BioAssay (NCATS).

Where “and” joins values, the source holds several entries; their conditions need not be identical. Equal values may be shown once. Records with an inconclusive call do not appear. A call without a number means that no potency is given here. Some structures have more than one record in an assay (separate samples or runs), and their calls can disagree. Calls of active or inactive are those of the source. Calls come from the whole dose curve; as a rule, active = well fitted inhibition curve with a large enough effect; inconclusive = small, poorly fitted or top-dose-only effect; inactive = flat fitted curve, though single readings scatter.
Potency is the fitted concentration of half-maximal effect.

In this experiment the test system is MCC-26. The experiment in a line: qHTS assay to identify novel small-molecules to repurpose for Merkel cell carcinoma treatment (AID 1296009). Note: nearly all actives have a fitted effect of over 60% in size. The conditions noted are these: MCC and control cell lines, CellTiter-Glo viability, 72 h; series mostly up to 46 µM. An excerpt:
MCC is a rare and aggressive neuroendocrine skin cancer with limited treatment options. Approximately 80% of MCCs have the Merkel cell polyomavirus (MCPyV) DNA integrated into the host genome (virus-positive: VP-MCC) and viral oncogenes drive oncogenesis. The remaining MCCs are virus-negative (VN-MCC) and are caused by UV mutagenesis. To identify novel treatments for VP-MCC and/or VN-MCC we screened three VP-MCC cell lines (WAGA, MKL-1, MKL-2), three VN-MCC cell lines (MCC-13, MCC-26, UISO), and four immortalized, non-transformed control cell lines (HaCaT, HEK293T, CRL7250, NIH-3T3) against ~2,400 compounds in the NCGC Pharmaceutical Collection (NPC) and ~1,900 compounds in the Mechanism Interrogation PlatE (MiPE). Using cell viability as a readout (CellTiter-Glo assay) we found both overlapping and distinct drugs that can be repurposed for the treatment of VP-MCC and VN-MCC.
A high-throughput screen was conducted in 1536-well white flat bottom plates (Corning) on a Kalypsys robotic system. Cell lines WAGA, MKL-1, MKL-2, MCC-13, MCC-26, UISO, HaCaT, HEK293T, CRL7250, and NIH-3T3 were screened against 2 small molecule annotated drug libraries NPC and MIPE in dose response (8 and 11 pt. respectively) measuring cell viability after 72 hours of incubation. […] A 1,536 pintool (Kalypsys) was used to transfer 23 nL of compound in DMSO to the 1,536-well assay plates. After 72 hr incubation at 37 degree celsius, 2.5 uL of CellTiter-Glo (Promega) was dispensed into each well using a BiorapTR. Plates were incubated at room temperature for 10 min, transferred to a ViewLux (PerkinElmer) and the luminescence was recorded using an exposure time of 2 seconds. Relative luminescence units (RLUs) were normalized to in-plate controls (no cells as a positive (cytotoxicity) control, DMSO as negative control) and the normalized data was processed using NCATS in-house software.
In general terms: Quantitative high-throughput screening tests each substance at several concentrations.
As for `O=c1c(O)c(-c2cc(O)c(O)c(O)c2)oc2cc(O)cc(O)c12`, the Potency result was “inactive”.

Regarding `CC(=O)NC[C@H]1CN(c2ccc(N3CCOCC3)c(F)c2)C(=O)O1`, the Potency result was “inactive”.

For the molecule `O=C(NCC1CCCCN1)c1cc(OCC(F)(F)F)ccc1OCC(F)(F)F` (stereo not given), the Potency result was “inactive”.

Regarding `Oc1ccc2ccccc2c1SSc1c(O)ccc2ccccc12`, the Potency entry is “inactive”.

Take `CC[C@]1(O)C[C@H]2CN(CCc3c([nH]c4ccccc34)[C@@](C(=O)OC)(c3cc4c(cc3OC)N(C=O)[C@H]3[C@@](O)(C(=O)OC)[C@H](OC(C)=O)[C@]5(CC)C=CCN6CC[C@]43[C@@H]65)C2)C1`: the Potency was 46.9 nM (active).

Regarding `O=C(CCc1ccc(O)cc1)c1c(O)cc(O)cc1O`, the Potency entry is “inactive”.

For `Clc1ccc2c(N3CCN(CCCN4CCN(c5ccnc6cc(Cl)ccc56)CC4)CC3)ccnc2c1`, the Potency entry is “inactive”.

With `O=C1c2c(O)cc(O)cc2OC(c2ccc(O)c(O)c2)C1O` (stereo not given), the Potency entry is “inactive”.

As to `CC1Cc2ccccc2N1NC(=O)c1ccc(Cl)c(S(N)(=O)=O)c1` (stereo not given), the Potency entry is “inactive”.

For `OC(CN1CCN(c2cccc(Cl)c2)CC1)C(c1ccccc1)c1ccccc1` (stereo not given), the Potency entry is “inactive”.

With `CCCCC(CC)COC(=O)C(C#N)=C(c1ccccc1)c1ccccc1` (stereo not given), the Potency entry was “inactive”.

Regarding `O=C1c2ccccc2-c2n[nH]c3cccc1c23`, the Potency result is “inactive”.

For `CCN(CC)C(=S)SSC(=S)N(CC)CC`, the Potency was 1.48 µM (active) and 596 nM (active).

For the molecule `CCCc1cc(=O)[nH]c(=S)[nH]1`, the Potency result was “inactive”.

Take `CC(=O)Nc1ccc(O)cc1`: the Potency entry is “inactive”.

Take `Clc1ccc(C(Cn2ccnc2)OCc2c(Cl)cccc2Cl)c(Cl)c1` (stereo not given): the Potency entry was “inactive”.

With `CC(C)c1nc(CN(C)C(=O)N[C@H](C(=O)N[C@@H](Cc2ccccc2)C[C@H](O)[C@H](Cc2ccccc2)NC(=O)OCc2cncs2)C(C)C)cs1`, the Potency result was “inactive”.

Take `O=C(NCCO[N+](=O)[O-])c1cccnc1`: the Potency entry is “inactive”.

For the molecule `COc1ccc2cc([C@H](C)C(=O)O)ccc2c1`, the Potency entry was “inactive”.

Turning to `NCCCCNCCCN`, the Potency entry is “inactive”.

For `NC(=O)Cc1cccc(C(=O)c2ccccc2)c1N`, the Potency result is “inactive”.

Take `Cc1cc(=O)c2c(O)c3c(O)cc(=O)c4c3c3c(cc(O)c1c23)C(C)(C)C=4O`: the Potency entry was “inactive”.

As for `N=C(N)c1ccc2cc(OC(=O)c3ccc(N=C(N)N)cc3)ccc2c1`, the Potency entry was “inactive”.

As for `O=C1NC(=O)C(c2ccccc2[N+](=O)[O-])=C1Nc1ccc(O)c(Cl)c1`, the Potency entry was “inactive”.

`Cc1nc2n(c(=O)c1CCN1CCC(c3noc4cc(F)ccc34)CC1)CCCC2`: the Potency entry was “inactive”.

In the case of `CN(C)c1ccc(O)c2c1C[C@H]1C[C@H]3[C@H](N(C)C)C(=O)C(C(N)=O)=C(O)[C@@]3(O)C(=O)C1=C2O`, the Potency result was “inactive”.

With `CCN(CC)CCOc1ccc(Cc2ccccc2)cc1`, the Potency result was “inactive”.

With `Nc1ncn([C@H]2C[C@H](O)[C@@H](CO)O2)c(=O)n1`, the Potency result was “inactive”.

For `O=C(O)c1cn(-c2ccc(F)cc2)c2cc(N3CCNCC3)c(F)cc2c1=O`, the Potency result is “inactive”.

With `CCOc1cc(CC(=O)N[C@@H](CC(C)C)c2ccccc2N2CCCCC2)ccc1C(=O)O`, the Potency result is “inactive”.

For the molecule `CC(=O)O[C@H]1C(=O)[C@@]2(C)C([C@H](OC(=O)c3ccccc3)[C@]3(O)C[C@H](OC(=O)[C@H](O)[C@@H](NC(=O)c4ccccc4)c4ccccc4)C(C)=C1C3(C)C)[C@]1(OC(C)=O)CO[C@@H]1C[C@@H]2O` (stereo not given in full), the Potency was 3.7 nM (active).

Take `CC1=C(C)C(=O)C(C(CCCCCC(=O)O)c2ccccc2)=C(C)C1=O` (stereo not given): the Potency result was “inactive”.

With `COC(=O)C1=C(C)NC(C)=C(C(=O)OCCCN2CCC(c3ccccc3)(c3ccccc3)CC2)C1c1cccc([N+](=O)[O-])c1` (stereo not given), the Potency result is “inactive and 23.7 µM (active)”.

Regarding `COc1cc(C(C)=O)ccc1OCCCN1CCC(c2noc3cc(F)ccc23)CC1`, the Potency entry was “inactive”.

As for `O=C(NC(Cc1cc(=O)[nH]c2ccccc12)C(=O)O)c1ccc(Cl)cc1` (stereo not given), the Potency entry is “inactive”.

Regarding `CC1=C(C(=O)O)N2C(=O)[C@@H](NC(=O)[C@H](N)C3=CCC=CC3)[C@H]2SC1`, the Potency entry was “inactive”.

As for `CN1CCC(=C2c3ccccc3CCc3sccc32)CC1`, the Potency entry is “inactive”.

In the case of `CC(C)[C@H](N)C(=O)OCCOCn1cnc2c(=O)[nH]c(N)nc21`, the Potency result is “inactive”.

Turning to `O=Nc1c(-c2c(O)[nH]c3cc(Br)ccc23)[nH]c2ccccc12`, the Potency was 16600 nM (active).

On to `Cc1cc(Cl)ccc1OCCCC(=O)NO`, for which the Potency result is “inactive”.
